Results: paper PMC7819943, “Rice protein-binding microarrays: a tool to detect cis-acting elements near promoter regions in rice”
Whole data set: some 68,000 sequences, median “fluorescence intensity (a.u.)” near 9,100, cut for the highest 2% near 16,000. The sample as a whole holds a higher share of the highest values than the screen did.

Each sequence was assayed against OsWRKY34 (Oryza sativa, UniProt Q0JBA9 1-250) (assay: protein-binding microarray (RPBM); PBS, 2% BSA, 51.3 ng/ul salmon testes DNA, 50 uM zinc acetate, 200 nM TF, 25 C, 1 h; high values mean tight binding). Details: protein: recombinant; tags: N-terminal polyhistidine and DsRed monomer fusion (pET32a); label: CyDye5-dUTP incorporated in the synthesized complementary strand; 3' TTTTT single-stranded linker to array surface; dsDNA, one strand shown.
OsWRKY34, sequence (Q0JBA9 entry or part of it): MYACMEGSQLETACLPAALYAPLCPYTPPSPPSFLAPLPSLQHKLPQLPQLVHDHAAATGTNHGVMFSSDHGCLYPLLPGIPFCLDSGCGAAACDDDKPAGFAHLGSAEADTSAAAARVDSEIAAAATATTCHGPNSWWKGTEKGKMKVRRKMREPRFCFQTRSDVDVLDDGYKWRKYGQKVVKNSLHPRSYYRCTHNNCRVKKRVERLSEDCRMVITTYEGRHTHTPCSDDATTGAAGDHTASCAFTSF
In short: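 In PBS with 2% BSA, salmon testes DNA and 50 µM zinc acetate, 200 nM protein was incubated on a custom Agilent array at 25 °C for 1 h and then washed off. The array had been made double-stranded by primer extension with Cy5-dUTP and blocked with 2% BSA. The proteins were transcription factors fused N-terminally to polyhistidine and DsRed, expressed in E. coli BL21-CodonPlus and purified on Ni–NTA. The binding signal is per-feature fluorescence intensity (arbitrary units) from an Axon 4000B scanner.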

Sequence | binding signal
GGCCGGGGAGGGAGGGGCGCCGTCGTCCTGCTGCATCCTGCGGAGTCACCTAGTGCAG | 20700 fluorescence intensity (a.u.)
CACACTGTGCACGCCATTCTTATCTTGTCTAGCTTCATCTCGGAGTCACCTAGTGCAG | 16600 fluorescence intensity (a.u.)
TGGCCGGAGAGGGGAGATGGGGAGATGGGGAGAGGGGAGGCGGAGTCACCTAGTGCAG | 9420 fluorescence intensity (a.u.)
ACTTTTGGTGGACCTTGGTTGTTTGGTCTGTTTCTCTCAGCGGAGTCACCTAGTGCAG | 8680 fluorescence intensity (a.u.)
AGCTATATTACTCACCTTCTCTCTTTAAGCCTGTCTAGTACGGAGTCACCTAGTGCAG | 10300 fluorescence intensity (a.u.)
CTGTGCGGGAGGTGGAGATGGAGATGGTGGGTGGATCGGACGGAGTCACCTAGTGCAG | 8630 fluorescence intensity (a.u.)
GAGCCCGTACTCATTTCTCGCCAAGTGCACCACTTCACTCCGGAGTCACCTAGTGCAG | 10700 fluorescence intensity (a.u.)
GGGTATTTTTTAAGTAGCTAGGTGTATAATTAAATTAGTTCGGAGTCACCTAGTGCAG | 8760 fluorescence intensity (a.u.)
TGCCATCTCCTTCGCCATTGGAGCTCACCACACACTCGCTCGGAGTCACCTAGTGCAG | 9660 fluorescence intensity (a.u.)
TTCGTTTGACTTTTGCCGTTTCAAATTTGAATTCTCGAAACGGAGTCACCTAGTGCAG | 9080 fluorescence intensity (a.u.)
CCGCACAATCCGCGCCGCCATCAGTTCGCTCTCGCCACCACGGAGTCACCTAGTGCAG | 9020 fluorescence intensity (a.u.)
CTTTTCTAGCCGTTCACTTTTTTTTACCACAGTAGTTTTTCGGAGTCACCTAGTGCAG | 16600 fluorescence intensity (a.u.)
GAATCATGTGCTATCTCGTTAATTATCTGCTCTTTTAGCTCGGAGTCACCTAGTGCAG | 9000 fluorescence intensity (a.u.)
TTGTTTCTGTTCATTTTTCTCTATAGTACTTGCTAGGTGACGGAGTCACCTAGTGCAG | 11500 fluorescence intensity (a.u.)
TTTCTTTTCATATATTTTTGTTTATTTTCTCTCATTTCTCCGGAGTCACCTAGTGCAG | 11300 fluorescence intensity (a.u.)
ACATACACTACACACCCTGTTCTTGCAGTACGCCAATTAACGGAGTCACCTAGTGCAG | 9780 fluorescence intensity (a.u.)
ACATTAACTAAATGGTGGAGGGCAGGGGTTCGTCTTTCTTCGGAGTCACCTAGTGCAG | 13600 fluorescence intensity (a.u.)
TGGATACTTGGCGTTGGTGGGCTGGTTCTTATTGGATACGCGGAGTCACCTAGTGCAG | 8120 fluorescence intensity (a.u.)
CATGTGCTCAAAGCTTATCTGCATACAAGCCTTCGAGACCCGGAGTCACCTAGTGCAG | 64100 fluorescence intensity (a.u.)
AATTTCTGCTGCCATTTTCTATGTTCTTTAGTCTAAGTTTCGGAGTCACCTAGTGCAG | 14700 fluorescence intensity (a.u.)
TGACTTTTTAGTACGTGTTTGATCATTCGTCTTATTCAAACGGAGTCACCTAGTGCAG | 10800 fluorescence intensity (a.u.)

Sequence | binding signal
AGAGGAGGAGAGTGGTGGTGGTGCGAGAGGGAGGGAGATGCGGAGTCACCTAGTGCAG | 9230 fluorescence intensity (a.u.)
TATATATATATATATATATATATATATATATATAAAGAGACGGAGTCACCTAGTGCAG | 11100 fluorescence intensity (a.u.)
GTGTCCTTTTCTTTTTTTTCTTCTTTTCTTTTTCTTTTTCCGGAGTCACCTAGTGCAG | 9510 fluorescence intensity (a.u.)
ATATTTTTTCTGTGTTTTGCAATCTTCTATTTTACACTTTCGGAGTCACCTAGTGCAG | 11200 fluorescence intensity (a.u.)
GTGGCGACTGTTATCCCTAATTTTGCGGACTTGCTCTGATCGGAGTCACCTAGTGCAG | 9800 fluorescence intensity (a.u.)
GTTACTGCACATTGACCATCGCGTTACTGCACCGTTCTGCCGGAGTCACCTAGTGCAG | 8940 fluorescence intensity (a.u.)
GTTTTACTAGTGAATTTTCTTTTCTTTGCTTCGTTTAATGCGGAGTCACCTAGTGCAG | 8930 fluorescence intensity (a.u.)
ACCCCATTTTTTTTGAAAATTCTCGAATTTTATTTTTTTTCGGAGTCACCTAGTGCAG | 8750 fluorescence intensity (a.u.)
CATTTATCTATTTATCTATCTATATATATTATATTATATTCGGAGTCACCTAGTGCAG | 8560 fluorescence intensity (a.u.)
CACTACTATCTGCCTCACCGTTAACCCTACCGAATAAATTCGGAGTCACCTAGTGCAG | 8880 fluorescence intensity (a.u.)
GCCTCTGTTCTTCCACTCATTATTATCATTTGCAGCTCCGCGGAGTCACCTAGTGCAG | 10400 fluorescence intensity (a.u.)
TGCTGACTTGGCGTTGACCTGTGAAATTCTCTCGCTTCACCGGAGTCACCTAGTGCAG | 11500 fluorescence intensity (a.u.)
ATGGGGTGTTTTTTTTTTCGCTATATTCTCTTAGAACTGTCGGAGTCACCTAGTGCAG | 18000 fluorescence intensity (a.u.)
AGGAGAGGGGTTTACTCGGTTGAGGATTTTCTTGTTCTCACGGAGTCACCTAGTGCAG | 8180 fluorescence intensity (a.u.)
CATCCTTCTCCGCGGCCATTTCTTGGAGCAAATCTCATTTCGGAGTCACCTAGTGCAG | 8420 fluorescence intensity (a.u.)
AACCACCTGAATTTCGTCGAATTTTACCAATTCTGCTGAACGGAGTCACCTAGTGCAG | 9120 fluorescence intensity (a.u.)
TTTCGATTGTTGTTTATTTTCCAGCATTAGTTTTTAAATCCGGAGTCACCTAGTGCAG | 8320 fluorescence intensity (a.u.)
CCAAGACCGCACCCGTATAAAGCCGCAGACCTCTCTCTCCCGGAGTCACCTAGTGCAG | 10100 fluorescence intensity (a.u.)
TTGTTACTTTAATTTGTACATCATCATGCGGGTCCGTATACGGAGTCACCTAGTGCAG | 16600 fluorescence intensity (a.u.)
TATATATATATATATATATATATATATATATAAGGTTTGACGGAGTCACCTAGTGCAG | 17300 fluorescence intensity (a.u.)
GCATCCTTTTCATTGGCCTTTGCGTGTAATTTGGGGCATGCGGAGTCACCTAGTGCAG | 9230 fluorescence intensity (a.u.)

Sequence | binding signal
GCGCGCGTCCCGTCACGTCTTTTCTCCTCGCCTATATGCCCGGAGTCACCTAGTGCAG | 9050 fluorescence intensity (a.u.)
AATCCATAATTAGTAAATATTTACTGTAGCACCATATTGTCGGAGTCACCTAGTGCAG | 9810 fluorescence intensity (a.u.)
GAACAACAACATGCCGCACGTGCGTATATATATATATATCCGGAGTCACCTAGTGCAG | 10800 fluorescence intensity (a.u.)
AAACTAATTTTCTGTGACACTTCCAAGTGCATACCGGAGTCGGAGTCACCTAGTGCAG | 8660 fluorescence intensity (a.u.)
CTCCTGACTCCTCCTCGGTTCCTCTTCCTCTCGAGCCCTTCGGAGTCACCTAGTGCAG | 9950 fluorescence intensity (a.u.)
TGTTGACTTTTTAAAACATGTTTGACCGTTCATATTATTCCGGAGTCACCTAGTGCAG | 15700 fluorescence intensity (a.u.)
ACTCTTATTGTCTTCACGTTGTCTTATCAGCCACGATCAACGGAGTCACCTAGTGCAG | 17900 fluorescence intensity (a.u.)
AACGCTATTTATTTTTTAAACATGTTTGATCGTTCGTCTTCGGAGTCACCTAGTGCAG | 10200 fluorescence intensity (a.u.)
CCCGGCGGCCCGATCACCACCTGCCCGAACACCATCCTCCCGGAGTCACCTAGTGCAG | 8530 fluorescence intensity (a.u.)
CGAGTCGAGCTTTTCTTTCTTTGGTTGGTTGGTTGGTGTTCGGAGTCACCTAGTGCAG | 19600 fluorescence intensity (a.u.)
CTACGTGAGCTCGTTGCTGTGTCTCCTCTCTCTGCATCGCCGGAGTCACCTAGTGCAG | 9690 fluorescence intensity (a.u.)
TGTTCTGCCAGCCAATCCAGATCGCCCTCGTATGCACGCTCGGAGTCACCTAGTGCAG | 8890 fluorescence intensity (a.u.)
TTGATCCTTTTTCGCCGCTCACGCCGAGCTGCCCCGACAACGGAGTCACCTAGTGCAG | 8340 fluorescence intensity (a.u.)
TGTGAGTAGTTTGTGGTTGGGAGTGTAACGGGTGGGGTGGCGGAGTCACCTAGTGCAG | 16900 fluorescence intensity (a.u.)
ACGCCGTTGGCTTTTTAGCATATATTTGACCATTCATCTTCGGAGTCACCTAGTGCAG | 8190 fluorescence intensity (a.u.)
TTGACACCGTTAACTTTTTAGCATATGTTTGACCGTTCATCGGAGTCACCTAGTGCAG | 9610 fluorescence intensity (a.u.)
AGTCTTGAAGACTGAGGCAAAGTCTGTTATCTTAATCGATCGGAGTCACCTAGTGCAG | 9140 fluorescence intensity (a.u.)
ATATCCCTTCTCTTCCCTCATCTCTCCACCTCTTCCATCTCGGAGTCACCTAGTGCAG | 8890 fluorescence intensity (a.u.)
AGCAGTTGTATTGTTGTGAAATTTAATTTGCTCTTTGACCCGGAGTCACCTAGTGCAG | 8200 fluorescence intensity (a.u.)
CTATGAAGTTAAAAATACGCTCATCAGAAAGGATATATTTCGGAGTCACCTAGTGCAG | 57200 fluorescence intensity (a.u.)
